Source: PubChem (National Center for Advancing Translational Sciences (NCATS))
Most compounds without a hit are left out; they make up all but 7.2% or so of the library.
Sm TGR inh = S. mansoni TGR enzyme inhibition. Potency, µM (doses to about 114 µM), for inactives: at the highest dose activity change, negative = inhibition, usual class: inhibitors. purified TGR, DTNB reduction, TNB absorbance 405 nm. AID 485364. Q962Y6. 360,000 tested, 3% active; note: nearly all actives have a fitted effect of over 60% in size
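TGR 20 nM + NADPH 100 uM (dispensed conc.), cpd preinc 15 min RT; start with NADPH (500 uM addition) then DTNB (15 mM addition). Kinetic TNB absorbance, 405 nm filter. Four-parameter Hill fit across titration.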
FMDV antiviral = foot and mouth disease virus antiviral activity; FMDV antiviral cell-based qHTS; AID 1159524; Potency, µM (series often up to 57.9 µM), for inactives: at the top dose activity change, negative = inhibition, usual class: inhibitors; 410,000 tested, 1.2% active; calls by dose curve; tested in HEK293T cells; note: read-out not given here; nearly all actives have a fitted effect of over 45% in size
RE007 growth inh = less growth of the S. pombe RE007 Vpr strain | S. pombe RE007 Vpr strain, BacTiter-Glo ATP luminescence, 24 h | Potency, µM (doses to about 92.2 µM), for inactives: top-dose activity change, negative = less growth, hits mostly inhibitors | 360,000 tested, 0.21% active | AID 651644; active = well fitted falling curve with a large enough effect; inconclusive = small, poorly fitted or top-dose-only effect; inactive = no such curve, though single readings can be large or run the other way; note: nearly all actives have a fitted effect of over 50% in size
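Fission yeast RE007 carrying one integrated HIV-1 vpr copy, seeded at OD 0.01 in PMG+AL medium with 23 nL pinned compound. Grown 24 h at 30 degrees; viability read by BacTiter-Glo luminescence after 5 min.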
MARV entry inh = Marburg virus entry inhibition. AID 540276. Potency, µM (series often up to 37.8 µM), for the others: at the highest dose activity change, negative = inhibition, most hits filed as inhibitors. Marburg virus pseudotyped entry inhibition, cell reporter. 300,000 tested, 1.8% active; calls by dose curve; tested in HEK293 cells
Lassa entry inh = blocks Lassa virus binding to or entry into cells; Lassa virus pseudotype entry inhibition, cell reporter; Potency, µM (highest dose often 37.9 µM), inactives show at the highest dose activity change, negative = inhibition, actives largely listed as inhibitors; 300,000 tested, 1.2% active; calls by dose curve; tested in HEK293 cells; note: nearly all actives have a fitted effect of over 50% in size
HCV inhibitor = HCV inhibition; Potency, µM (titrated, usually from 41.8 µM), inactives show at the highest dose activity change, negative = inhibition, most hits filed as inhibitors; Huh7.5.1 HCVcc-Cre infection, luciferase reporter, 44 h; 340,000 tested, 3.4% active
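HCVcc-Cre virus at an moi near 0.5 was added right after compound to cells cultured 4 h from seeding (1,000 cells/well). Luciferase activity was determined 44 h later, 15 min after substrate addition at RT.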
* hit, by the source's call; [ ] = dose if it differs, or a comment. Unless noted, calls come from the whole dose curve; as a rule, active = well fitted curve in the direction sought with a large enough effect; inconclusive = small, poorly fitted or top-dose-only effect, or another doubt; inactive = no such curve, though single readings can be large; an effect the other way counts as inactive or inconclusive. % is set by controls: 0 for no effect and ±100 for the full control effect; potency is the fitted concentration of half-maximal effect.

Screening Cc1ccc(C)c(-c2cc(C(=O)NCc3cccs3)c3ccccc3n2)c1 returned Sm TGR inh 12.6%, FMDV antiviral -17.1%, RE007 growth inh -9.9%, MARV entry inh -4.5%, Lassa entry inh -21.0% and HCV inhibitor 12.6µM*.
For CC(=O)c1c(C)oc2ccc(N(C(=O)Oc3ccccc3)S(=O)(=O)c3ccccc3)cc12 the results were Sm TGR inh 0.0%, FMDV antiviral 0.3% and Lassa entry inh inconclusive.
`O=C1/C(=C/N(C(=O)c2ccco2)c2ccc(Br)cc2)Sc2ccccc21` gave Sm TGR inh 12.6µM*, FMDV antiviral 11.2µM*, RE007 growth inh -17.1%, MARV entry inh inconclusive, Lassa entry inh inconclusive and HCV inhibitor -13.1%.
For C=CC[C@@H](CC(=O)N(CCO)Cc1ccccc1)C(=O)NC[C@@H](OC(=O)[C@@H](CC=C)Cc1ccc(F)cc1)c1ccccc1 the results were FMDV antiviral inconclusive, RE007 growth inh 16.1% and HCV inhibitor inconclusive.
Screening COc1ccc(C)cc1NC(=O)C1CCC(CNS(=O)(=O)c2ccc3c(c2)CCCC(=O)N3)CC1 (centres undefined) returned Sm TGR inh 3.9%, FMDV antiviral inconclusive and Lassa entry inh 0.1%[46.1 µM].
Screening CC(=O)c1sc(NC(=O)c2ccc(Br)o2)nc1C returned Sm TGR inh -26.8%, FMDV antiviral 0.0%, RE007 growth inh -14.9% and HCV inhibitor -5.4%.
O=C(N/N=C\c1ccoc1)c1ccco1 was read as Sm TGR inh 0.6%, FMDV antiviral 25.4%, RE007 growth inh 13.5%, MARV entry inh inconclusive, Lassa entry inh 12.4%[46.1 µM] and HCV inhibitor 18.1%.
O=C(O)c1cccc(Br)c1 was read as FMDV antiviral -9.6%, RE007 growth inh 12.9% and HCV inhibitor 0.794µM*.
For COc1cccc(/C(O)=C2/C(=O)C(=O)N(c3cc(C)on3)C2c2cccs2)c1 (centres undefined) the results were Sm TGR inh inconclusive, FMDV antiviral -12.1%, RE007 growth inh -7.9%, MARV entry inh -21.1%[46.1 µM], Lassa entry inh 0.0% and HCV inhibitor -11.2%.
`C=CCn1c(O)c(CN2CCOCC2)c(C)c(C#N)c1=O` gave Sm TGR inh 39.8µM*, FMDV antiviral -23.4%, RE007 growth inh 3.5%, MARV entry inh 17.5%, Lassa entry inh -1.8% and HCV inhibitor 25.5%.
Screening Cc1cc(OCC(=O)Nc2sc3c(c2C#N)CC(C)(C)NC3(C)C)c(C(C)C)cc1Cl returned Sm TGR inh 4.1%, FMDV antiviral inconclusive, RE007 growth inh -12.9% and HCV inhibitor 3.16µM*.
For COc1c(C(=O)Nc2nccs2)ccc2ccccc12 the results were Sm TGR inh 6.9%, FMDV antiviral 16.0%, RE007 growth inh inconclusive and HCV inhibitor -5.4%.
CN1CC(c2ccc(Cl)c(Cl)c2)[C@@]2(COc3ccccc3C2=O)[C@@]12C(=O)Nc1ccccc12 (some centres undefined) was read as Sm TGR inh 0.2%, FMDV antiviral 9.9%, RE007 growth inh -6.6%, MARV entry inh inconclusive, Lassa entry inh inconclusive and HCV inhibitor 11.2µM*.
`CC(C)CCCC(C)C1CCC2C3CC[C@H]4CC(=O)CC[C@@]4(C)C3CC[C@@]12C` (some centres undefined) gave FMDV antiviral -0.6%.
O=C(Cn1c(=O)n(-c2ccc(F)cc2)c(=O)c2sc3ccccc3c21)N1CCCC1 was read as Sm TGR inh 3.2%, FMDV antiviral -4.3%, MARV entry inh 7.3%[46.1 µM] and Lassa entry inh -13.0%[46.1 µM].
For O=c1oc2cc([N+](=O)[O-])ccc2nc1/C=C(\O)c1cccc(Br)c1 the results were Sm TGR inh -28.4%, FMDV antiviral 4.0%, RE007 growth inh 13.6%, MARV entry inh -4.1%, Lassa entry inh 9.1% and HCV inhibitor 0.5%.
Screening O=C(OCc1cccc(Cl)c1)c1cc([N+](=O)[O-])ccc1N1CCOCC1 returned Sm TGR inh 4.4%, FMDV antiviral inconclusive, RE007 growth inh 1.2%, MARV entry inh inconclusive, Lassa entry inh inconclusive and HCV inhibitor 10µM*.
